According to PubChem BioAssay (NCI):
Compounds without any hit were thinned out: in the full panel of roughly 83,000, 20% have a hit.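 The test compound was applied at a single concentration to cells in 96-well plates for 48 hours, and percent growth was recorded.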 A number with no mark means an inactive call. Calls of active or inactive are those of the source. How the source made its calls: active means growth percent below 10; inactive means the rest.

Test system: MDA-MB-468 breast
Experiment: NCI-60 one-dose screen, 48 h (100 = growth as untreated, 0 = no growth, -100 = all killed)
Conditions: 10 µM unless noted

SMILES | growth
CCN(CC)c1ccc2nc3ccc(=[N+](CC)CC)cc-3oc2c1 | -46.6% (active)
Oc1c(Cl)cc(Cl)c2ccc(Cn3cc(-c4ccc(C(F)(F)F)cc4)nn3)nc12 | 39.6%
CCCCCC(=O)O[C@]1(C(C)=O)CCC2C3CCC4=CC(=O)CC[C@]4(C)C3CC[C@@]21C (stereo not given in full) | -2.63% (active)
CCCCCCCCCCCC[n+]1ccccc1 | -23.6% (active)
CC(C)n1cnc2c(Nc3cccc(Cl)c3)nc(N[C@H]3CCCC[C@@H]3N)nc21 | 20%
COc1ccc(C2=C(CN)C(O)NC(=NCC(=O)c3ccc4ccccc4c3)N2)cc1 (stereo not given) | 118%
O=C1NC(=O)/C(=C/c2ccc(Cl)cc2Cl)N1 | 130%
N[C@@H]1CCC[C@H]1NCCCCN1C(=O)c2cccc3cccc(c23)C1=O | 53.9%
CCO/C=N/C1=C(C#N)C(c2ccc(OC)cc2)c2sc3c(F)cccc3c2O1 (stereo not given) | 17.7%
CCCCNCC(=O)Nc1ccc(C(=O)OCC)cc1 | 103%
Cn1c(-c2ccccc2)c(/C=C/C2=[N+](C)c3ccccc3C2(C)C)c2ccccc21 | -16.5% (active)
Cc1cc(C(=O)Nc2ccc3cc(CN4CCOCC4)ccc3n2)c(C)n1-c1ccccc1 | 26.7%
Cn1cc(-c2cc3ncnc(Nc4ccc(CC(=O)Nc5cc(C(C)(C)C)nn5C)cc4)c3s2)cn1 | 33.8%
Cn1cc(-c2nnc(-c3ccccc3)s2)c2cc(Br)cnc21 | 59.4%
CCOC(=O)c1ccc2[nH]c(-c3ccccc3)cc(=O)c2c1 | 105%
CC(=O)C(C(C)=O)c1nc2sc3cc(Cl)ccc3n2c(=N)c1C#N | 41.7%
COC(=O)CC1=C(c2ccc([N+](=O)[O-])cc2)CCC1=O | 101%
COC(=O)c1ccc(NC(=O)CSc2nc(-c3ccc(F)cc3)nc3ccccc23)cc1 | 80.1%
O=C(Nc1cccc(Cl)c1)Nc1nccs1 | -0.235% (active)
COc1ccc(-c2cnoc2-c2ccc(OC)cc2O)cc1 | 1% (active)

SMILES | growth
CCc1c(C)[nH]c(=O)c(C(N)=O)c1C#N | 105%
CCOC(=O)c1c(NC(=O)c2ccc(C(C)(C)C)cc2)sc2cc(OCCN3CCCCC3)ccc12 | 85.8%
CCCC(=O)CC(=O)c1ccccc1 | 97.5%
CCCCCCC(C)c1ccccc1O (stereo not given) (tested in a mixture with another compound) | 124%
COc1cc(Nc2ccnc3ccc(Br)cc23)cc(OC)c1OC | 14.9%
CCOC(=O)C(=CNc1cnc(Nc2ccc(N3CCOCC3)cc2)nc1Oc1ccc(OC)cc1)C(=O)OCC | 61.5%
S=C=NP1(N=C=S)=NP(N=C=S)(N=C=S)=NP(N=C=S)(N=C=S)=NP(N=C=S)(N=C=S)=N1 (stereo not given) | 107%
COc1cc2c(cc1-c1c(C)noc1C)ncc1nc(C3CCC(F)(F)CC3)n([C@@H](C)COC(F)F)c12 | 39.3%
O=S(=O)(O)c1cc(O)c2c(N=Cc3ccccc3O)c(S(=O)(=O)O)ccc2c1 | 101%
O=C(Nc1cc(-c2ccccc2)[nH]n1)c1ccc(Cl)cc1 | 73%
CCc1cccc2c1S/C(=C/c1ccc(Cl)cc1)C2=O | 93.6%
COc1ccc(OC)c(/C=C/C(=O)N/N=C/c2ccc(Cl)cc2)c1 | -4.03% (active)
NCC(O)C(O)C(O)C(O)CO (stereo not given) | 98.7%
O=C(O)c1ccc(-n2cc(/C=N/Nc3ccccc3F)c(-c3ccc(O)cc3)n2)cc1 | 78.3%
Cc1ccccc1C(c1ccccc1)c1ccccc1C | 50.3%
Cc1ccc(S(=O)(=O)N/N=C/c2cn(-c3ccc(F)cc3)nc2-c2ccc(S(C)(=O)=O)cc2)cc1 | 97%
CN1C2C=CC(=O)C1C1C(=O)N(c3ccccc3)C(=O)C12 (stereo not given) | 0.669% (active)
COC(=O)c1ccc2[nH]c(O)c(C(=Nc3ccc(N(C)C(=O)CN4CCN(C)CC4)cc3)c3ccccc3)c2c1 | 52.3%
N/C(=N\c1nc2c(Br)cccc2s1)C(Br)Br | -58.8% (active)
CCCCCCCCCCCCCCCCOCCCOP(=O)(O)C1CCCN(O)C1=O (stereo not given) | -7.42% (active)
